Source: PubChem BioAssay AID1347156 (National Center for Advancing Translational Sciences (NCATS), 2019)
Records with an inconclusive call do not appear. Unmarked numbers belong to inactive results. Active and inactive are the calls of the source. Calls follow the shape of the dose curve; as a rule, active = well fitted cell-killing curve with a large enough effect; inconclusive = small, poorly fitted or top-dose-only effect; inactive = flat fitted curve, though single readings scatter.

Experiment: DAPI mCherry counterscreen qHTS for Zika virus inhibitors; also: nearly all actives have a fitted effect of over 55% in size
Details: Vero cells, DAPI nuclear count cytotoxicity, imaging 48-72 h, infected with Zika reporter virus, MOI 1; series mostly up to 32.6 µM; activity change, negative = cell loss: at the top concentration
Summary of the method: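 Vero cells (5,000/well), plated overnight, given compounds then recombinant ZIKV-mCherry at MOI 1 for 48-72 hrs at 37 degrees C; PFA-fixed, Hoechst-stained and imaged; nuclei counted and mCherry-positive cells scored as percent infection.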
% is scaled to controls: 0 for no effect and ±100 for the full control effect; potency is read from the fitted curve at half-maximal effect.

Structure (SMILES)	Potency	activity change, negative = cell loss
C/C(=C\c1ccc(C(=O)O)cc1)c1ccc2c(c1)C(C)(C)CCC2(C)C	20 µM (active)	–
O=C(O)COc1ccccc1C1Nc2ccccc2-c2nnc(SCc3ccc(Cl)cc3)nc2O1 (configuration not stated)	–	-15%
O=C(OCc1cc(=O)n2nc(C3CC3)sc2n1)c1ccc(NC(=O)c2ccccc2Cl)cc1	–	-18.5%
CC[C@H](C)[C@H]1O[C@]2(CC[C@@H]1C)C[C@@H]1C[C@@H](C/C=C(\C)[C@@H](O[C@H]3C[C@H](OC)[C@@H](O[C@H]4C[C@H](OC)[C@@H](O)[C@H](C)O4)[C@H](C)O3)[C@@H](C)/C=C/C=C3\CO[C@@H]4[C@H](O)C(C)=C[C@@H](C(=O)O1)[C@]34O)O2	8.91 µM (active)	–
O=C(O)Cn1nnc(-c2ccc(OCc3cccc(C(F)(F)F)c3)cc2)n1	–	-10.2%
O=c1cc(-c2ccccc2)oc2cc(O)c(O)c(O)c12	–	-18.4%
O=C(O)c1cc(-c2ccc(C(F)(F)F)cc2)nc2n[nH]c(-c3ccccc3)c12	–	-12.5%
O=c1c(O)c(Br)ccc2c(Br)c(O)c(O)c(O)c12	–	-12.3%
O=C1NC(=O)c2cc(Nc3ccccc3)c(Nc3ccccc3)cc21	31.6 µM (active)	–
CC1(C)CCC(CN2CCN(c3ccc(C(=O)NS(=O)(=O)c4ccc(NCC5CCOCC5)c([N+](=O)[O-])c4)c(Oc4cnc5[nH]ccc5c4)c3)CC2)=C(c2ccc(Cl)cc2)C1	5.62 µM (active)	–
N#CC(C#N)=C(N)/C(C#N)=C/c1cc(O)c(O)c(O)c1	–	-9.4%
O=S(=O)(O)c1cc(O)c2c(N=Nc3ccc(Nc4ccccc4)c4c(S(=O)(=O)O)cccc34)cc(S(=O)(=O)O)cc2c1	–	-9.05%
Cc1ccc([C@@H]2CC=C(C(=O)O)[C@H](c3ccc(C(C)(C)C)cc3)N2S(=O)(=O)c2ccc(C)cc2)cc1	31.6 µM (active)	–
CC1CCC(C(=O)N(c2cc(C#CC(C)(C)C)sc2C(=O)O)C2CCC(O)CC2)CC1 (configuration not stated)	25.1 µM (active)	–
Oc1c(Cl)cc(Cl)cc1Sc1cc(Cl)cc(Cl)c1O	–	-7.24%
O=C(O)COc1ccc(-c2nccc3c2C(=O)N(Cc2cccc(C(F)(F)F)c2)CC(COc2ccc4cnccc4c2)O3)cc1 (configuration not stated)	–	-13.5%

Structure (SMILES)	Potency	activity change, negative = cell loss
O=C(Nc1ccc(C(=O)OCc2cc(=O)n3c4c(sc3n2)CCCC4)cc1)c1ccc(F)cc1	–	-5.72%
CCCCCCCC/C=C\CCCCCCCC(=O)NCCc1ccc(O)c(O)c1	8.91 µM (active)	–
COc1ccc(Br)cc1S(=O)(=O)NC(=O)/C=C/c1ccccc1Cc1ccc2ccccc2c1	31.6 µM (active)	–
Cc1cc(C)c2c(c1)C(N(Cc1cc(C(F)(F)F)cc(C(F)(F)F)c1)c1nnn(C)n1)CCCN2CC1CCC(C(=O)O)CC1 (configuration not stated)	35.5 µM (active)	–
Cc1cc(CN2CCN(c3c(Br)cnc4nc(-c5ccc(N6CCN(C)CC6)cc5)[nH]c34)CC2)no1	10 µM (active)	–
O=C(O)Cc1cccc(OCCCN(Cc2cccc(C(F)(F)F)c2Cl)CC(c2ccccc2)c2ccccc2)c1	15.8 µM (active)	–
CN(C)CC[C@H](CSc1ccccc1)Nc1ccc(S(=O)(=O)NC(=O)c2ccc(N3CCN(Cc4ccccc4-c4ccc(Cl)cc4)CC3)cc2)cc1[N+](=O)[O-]	5.01 µM (active)	–
C/C=C/C=C/C=C/C(=O)O[C@@H]1[C@@H](OC)C2=C(C(=O)N(C(CCC(=O)O)C(=O)O)C2)[C@@]2(C)CCCC(C)(C)[C@H]12 (some centres not stated)	–	-13.5% [at 16.3 µM]
Cc1ccc(-c2nnc(Nc3ccc(S(N)(=O)=O)cc3)c3ccccc23)cc1S(=O)(=O)N1CCOCC1	–	-13.5%
O=C(Nc1ccccc1)c1ccc2c(O)c(S(=O)(=O)c3ccc(Cl)cc3)c(=O)[nH]c2c1	–	-8.31%
COc1cccc(-n2nc(C(=O)O)cc2-c2ccc(C3CCCCC3)c(Cl)c2)c1	35.5 µM (active)	–
CN(C)[C@@H]1C(=O)C(C(N)=O)=C(O)[C@@]2(O)C(=O)C3=C(O)c4c(O)cccc4C[C@H]3C[C@@H]12	–	-13.2%
CCOC(=O)c1cccc(NC(=O)CSc2ncc3c(n2)-c2ccc(Cl)cc2N(Cc2ccccc2)S3(=O)=O)c1	–	-13.5%
COc1ccc(-c2ccccc2)cc1NS(=O)(=O)c1cc(Cl)cc(Cl)c1O	11.2 µM (active)	–
C/C(=C\CC/C(C)=C/CC[C@]1(C)CCc2cc(O)cc(C)c2O1)CC/C=C(\C)C(=O)O	14.1 µM (active)	–
COc1ccc(C(=O)Nc2ccc(C(=O)OCc3cc(=O)n4nc(C(C)C)sc4n3)cc2)cc1	–	-5.33%
